Screens deposited in PubChem BioAssay by National Center for Advancing Translational Sciences (NCATS).
Compounds with a hit are over-represented: about 9% of the library has one in this group of screens.
HTT cytoprotect: cytoprotection in Huntington HTT-Q103 PC12 cell model. PC12 HTT-Q103 induced, cytoprotection, ATP luminescence, 40 h. Potency, µM (top dose mostly 56.4 µM), most hits filed as activators. 230,000 compounds, 0.14% hits. AID 1471; note: nearly all actives have a fitted effect of over 45% in size
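Quantitative HTS on tebufenozide-induced (100 nM) PC12 cells expressing HTTQ103 exon 1–GFP; compounds tested as a concentration series; survival measured via cellular ATP.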
Lamin A splicing: modulators of lamin A splicing | HeLa LMNA splicing GFP/RFP minigene ratio, 48 h | Potency, µM (highest dose often 46.1 µM), most hits filed as inhibitors | 200,000 compounds, 0.01% hits; active = well fitted inhibition curve with a large enough effect in the signal ratio, with a control signal flat, not every such curve was filed as active; inconclusive = small, poorly fitted or top-dose-only effect, or effect the other way, or a change in a side signal; the % refers to the signal ratio
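Read-out is the ratio of GFP to DsRed2 object intensity, acquired by 488 nm laser-scanning cytometry on HeLa lamin A-EGFP minigene reporter cells. Compound incubation 48 hrs at 37 °C in Opti-MEM with 2% FBS; DMSO 0.5% final.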
HPGD inh: HPGD (human) dehydrogenase inhibition | P15428 | purified HPGD, NADH fluorescence kinetic, PGE2 substrate | Potency, µM, most hits filed as inhibitors | 150,000 compounds, 4.3% hits | AID 894; active = well fitted inhibition curve with a large enough effect, not every such curve was filed as active; inconclusive = small, poorly fitted or top-dose-only effect, or another doubt; inactive = no such curve, though single readings can be large or run the other way
Target sequence (P15428 whole entry, looked up): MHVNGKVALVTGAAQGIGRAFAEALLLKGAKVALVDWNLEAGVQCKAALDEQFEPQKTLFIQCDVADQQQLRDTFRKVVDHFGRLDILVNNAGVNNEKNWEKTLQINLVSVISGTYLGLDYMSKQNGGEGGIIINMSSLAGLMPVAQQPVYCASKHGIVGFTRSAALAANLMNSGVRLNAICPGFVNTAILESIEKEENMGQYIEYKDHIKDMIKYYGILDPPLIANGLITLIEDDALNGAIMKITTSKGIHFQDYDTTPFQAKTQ
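20 nM HPGD preincubated 15 min at room temperature with compound in 50 mM Tris-HCl pH 8, 0.01% Tween 20. Started with 1 mM NAD+ and 30 uM prostaglandin E2; NADH fluorescence (360/450 nm) read 5 times over 30-s intervals, last minus first.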
HTT aggregate: inhibitors of mutant huntingtin aggregate formation in PC12 cells; PC12 HttQ103-GFP aggregates, Acumen cytometry, 40 h; Potency, µM (top dose mostly 46.1 µM), usual class: inhibitors; 220,000 compounds, 1.1% hits; AID 1688; note: nearly all actives have a fitted effect of over 60% in size
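Compounds (qHTS titration) were added to PC12 cells expressing an ecdysone-driven HTT exon 1 Q103–GFP fusion after induction with 100 nM tebufenozide. Aggregate formation was measured as GFP objects in cell lysates.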
ALDH1A1 block: inhibitors of human aldehyde dehydrogenase 1A1. P00352. Purified ALDH1A1, NADH fluorescence, propionaldehyde substrate. Potency, µM (titrated, usually from 75.3 µM), most hits filed as inhibitors. 220,000 compounds, 7.3% hits; active = well fitted inhibition curve with a large enough effect, not every such curve was filed as active; inconclusive = small, poorly fitted or top-dose-only effect, or another doubt; inactive = no such curve, though single readings can be large or run the other way
Target sequence (P00352 whole entry, looked up): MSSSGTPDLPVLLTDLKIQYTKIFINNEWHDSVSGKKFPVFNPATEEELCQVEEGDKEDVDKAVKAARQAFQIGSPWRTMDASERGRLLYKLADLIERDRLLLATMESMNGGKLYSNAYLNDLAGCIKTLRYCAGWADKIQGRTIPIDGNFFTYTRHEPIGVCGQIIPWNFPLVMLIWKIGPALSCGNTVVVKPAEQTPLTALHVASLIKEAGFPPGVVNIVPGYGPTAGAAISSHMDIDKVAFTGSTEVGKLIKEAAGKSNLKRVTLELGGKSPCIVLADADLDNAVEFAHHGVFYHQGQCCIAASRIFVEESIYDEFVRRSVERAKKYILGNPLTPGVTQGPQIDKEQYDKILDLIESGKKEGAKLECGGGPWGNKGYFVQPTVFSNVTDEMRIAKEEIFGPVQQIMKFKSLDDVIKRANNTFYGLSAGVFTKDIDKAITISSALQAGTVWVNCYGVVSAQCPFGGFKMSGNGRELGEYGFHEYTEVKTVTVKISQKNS
KinaseGlo FLuc: counter-screen: inhibitors of Kinase-Glo firefly luciferase. Q27757. 200,000 compounds, 0.28% hits. AID 1379. Potency, µM (titrated, usually from 38.3 µM), actives largely listed as inhibitors. Kinase-Glo luciferase, ATP luminescence, 8 min; note: nearly all actives have a fitted effect of over 60% in size
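Substrate mix (final 50 mM imidazole pH 7.2, 50 mM KCl, 7 mM MgCl2, 10 uM ATP, 0.01% Tween 20, 0.05% BSA) plus pin-tool compound, then Kinase-Glo detection mix; 8 min ambient, luminescence read.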
Large screens that a line does not name were inactive. Unless noted, calls come from the whole dose curve; as a rule, active = well fitted curve in the direction sought with a large enough effect; inconclusive = small, poorly fitted or top-dose-only effect, or another doubt; inactive = no such curve, though single readings can be large; an effect the other way counts as inactive or inconclusive.

Cn1c(SCC(=O)NCc2cccs2)nnc1-c1cccs1	none
O=C(CN1CCSc2ccccc21)NCCCc1ccccc1	Lamin A splicing inconclusive, ALDH1A1 block inconclusive (no result: HPGD inh)
COC(=O)c1ccccc1NC(=O)CN1C(=O)c2ccccc2S1(=O)=O	ALDH1A1 block 25µM
C/C(CC1(O)C(=O)N(Cc2ccccc2)c2ccccc21)=N\O (configuration not stated)	ALDH1A1 block 1.58µM
[O-]/C(=C(\C(=S)Nc1cccc2ccccc12)[n+]1ccccc1)c1ccc2c(c1)OCCO2	HPGD inh inconclusive, ALDH1A1 block 10µM
CCOc1cc(/C=C2\C(=O)N(Cc3ccco3)C(C)=C2C(=O)OC)ccc1O	Lamin A splicing inconclusive, ALDH1A1 block 16µM (no result: HPGD inh)
COc1ccccc1S(=O)(=O)c1ccccc1[N+](=O)[O-]	Lamin A splicing inconclusive (no result: HTT cytoprotect)
CN(C)S(=O)(=O)c1cccc(NC(=O)COC(=O)CCOc2ccccc2)c1	none (no result: Lamin A splicing, HPGD inh)
COCCn1c(N)c(NCc2ccccc2)c(=O)n(CC(=O)Nc2cc(C)ccc2C)c1=O	none
O=C1SC(Cc2ccccc2)C(=O)N1c1ccccc1 (configuration not stated)	none (no result: Lamin A splicing, HPGD inh, ALDH1A1 block, KinaseGlo FLuc)
COc1ccc(C2C(C(=O)N3CCOCC3)c3ccccc3C(=O)N2c2ccc(OC)cc2)cc1 (configuration not stated)	ALDH1A1 block 14µM
O=C(Nc1ccc(F)cc1)Nc1ccc(N2CCCC2)c(S(=O)(=O)Nc2ccccc2Cl)c1	Lamin A splicing inconclusive, HTT aggregate inconclusive, ALDH1A1 block inconclusive
COc1ccc(-c2noc(-c3ccc4c(c3)OCO4)n2)cc1	HPGD inh inconclusive, ALDH1A1 block inconclusive
O=C(CCl)c1ccc(Cc2ncc(C(F)(F)F)cc2Cl)s1	ALDH1A1 block 0.71µM
O=[N+]([O-])c1ccc(Nc2nc(N/N=C/c3cccc(F)c3)nc(N3CCCC3)n2)cc1	Lamin A splicing inconclusive, HTT aggregate inconclusive, ALDH1A1 block inconclusive
COCCCn1nnnc1SCC(=O)Nc1ccc2c(c1)OCCO2	Lamin A splicing inconclusive, ALDH1A1 block 12.6µM (no result: HPGD inh)
COc1ccc(C(=O)N2CCN(C(=O)c3ccncc3)CC2)cc1	none
CC(C)N1C(=O)S/C(=C/c2cccnc2)C1=O	ALDH1A1 block 13µM
COc1ccc(-c2nsc3c(N4CCCC4)ncnc23)cc1	none
Cc1cccc(N(C)S(=O)(=O)c2ccc3[nH]c(=O)c(=O)[nH]c3c2)c1	HPGD inh 14µM, ALDH1A1 block inconclusive
CCOC(=O)c1[nH]ncc1CN1CCCC(C(=O)c2ccc(SC)cc2)C1 (configuration not stated)	ALDH1A1 block 35.5µM (no result: Lamin A splicing, HPGD inh)
CC(C)N=C1NN=C(c2ccc(F)cc2)CS1	ALDH1A1 block inconclusive, KinaseGlo FLuc 10µM (no result: Lamin A splicing, HPGD inh)
N/C(=N\OC(=O)c1ccc2c(c1)OCO2)c1cccc(Br)c1	KinaseGlo FLuc 13µM (no result: Lamin A splicing, HPGD inh)
O=[N+]([O-])c1ccc(O)c(/C=N\N=C2c3ccccc3-c3ccccc32)c1	Lamin A splicing inconclusive, HTT aggregate 11µM
COc1ccc(C(NC(=O)/C=C/c2ccco2)c2ccc(OC)c(OC)c2)cc1 (configuration not stated)	Lamin A splicing inconclusive, HPGD inh inconclusive, ALDH1A1 block 20µM
CCCN1C/C(=C/c2ccc3c(c2)OCO3)C(=O)/C(=C/c2ccc3c(c2)OCO3)C1	Lamin A splicing inconclusive, ALDH1A1 block inconclusive
Cc1cccc(-c2nnc(SCC(=O)N3c4ccccc4CCc4ccccc43)n2C)c1	ALDH1A1 block 11µM
CC(C)COP(=O)(c1ccc(N(C)C)cc1)C(O)c1cccnc1 (configuration not stated)	none (no result: Lamin A splicing, HPGD inh, ALDH1A1 block, KinaseGlo FLuc)
Cc1cc(C)nc(SCc2nnc(SCC(=O)N3CCCc4ccccc43)o2)n1	ALDH1A1 block inconclusive
COc1cc(C(=O)/C=C/Nc2ccc(NC(C)=O)cc2)cc(OC)c1OC	Lamin A splicing inconclusive, HPGD inh 28µM
C=CCNC(=O)c1onc(CSc2ccc(C(C)C)cc2)c1C(=O)O	Lamin A splicing inconclusive, HPGD inh 14.1µM
COc1ccc(-c2nn3c(-c4ccc(F)cc4)nnc3s2)cc1	ALDH1A1 block inconclusive
CCOC(=O)C1CCCN(C(=O)c2ccc(CNc3c(N4CCC(C)CC4)c(=O)c3=O)cc2)C1 (configuration not stated)	HPGD inh 10µM, ALDH1A1 block inconclusive
COc1ccc(C=O)cc1OS(=O)(=O)c1ccccc1[N+](=O)[O-]	HPGD inh 20µM
CN1C(=O)c2cccc3c(S(=O)(=O)NCc4ccco4)ccc1c23	Lamin A splicing inconclusive, ALDH1A1 block 14µM
COc1ccccc1C(=O)Nc1ccc(S(=O)(=O)N2CCCC2)cc1	ALDH1A1 block inconclusive
Cc1cc2c(cc1NS(=O)(=O)c1ccc(NC(=O)CC(C)C)cc1)n(C)c(=O)c(=O)n2C	none (no result: HTT cytoprotect, HPGD inh, HTT aggregate, ALDH1A1 block, KinaseGlo FLuc)
CCOC(=O)c1cnc(SCc2cccc(C)c2)nc1N	Lamin A splicing inconclusive, HPGD inh inconclusive, ALDH1A1 block 25µM
Cc1cccc(NC(c2ccc(O)cc2)c2ccc3ccc(C)nc3c2O)n1 (configuration not stated)	Lamin A splicing inconclusive, HPGD inh 17.8µM, ALDH1A1 block 7.94µM
COc1ccccc1NS(=O)(=O)c1cc(NC(=O)C(C)C)ccc1N1CCCCC1	ALDH1A1 block 9.5µM (no result: Lamin A splicing, HPGD inh)
COC(=O)c1ccc(NC(=O)Cn2c(=O)nc(-c3ccccc3)c3ccccc32)cc1	none (no result: HTT cytoprotect, HPGD inh, HTT aggregate, ALDH1A1 block, KinaseGlo FLuc)
Nc1ccc(-c2cc(N)n(-c3ccccc3)n2)cc1	ALDH1A1 block 11.2µM
COc1cc(C(=O)O)ccc1OCC(=O)N1CCOCC1	none
COc1ccc(C2C(C(=O)N3CCN(c4ccccc4)CC3)c3ccccc3C(=O)N2C)cc1 (configuration not stated)	ALDH1A1 block 2.2µM
NNC(=O)Cc1cn(-c2ncc(C(F)(F)F)cc2Cl)c2ccccc12	none
COc1ccc(NC(=O)CSc2nc3ccccc3c(=O)n2CCCN2CCCCC2)c(OC)c1	ALDH1A1 block 10µM
COc1ccc(NC(=O)COC(=O)CCCc2c[nH]c3ccccc23)cc1	ALDH1A1 block 8.91µM
O=C(Oc1oc(-c2ccco2)nc1C=Nc1ccccc1)c1ccco1	HPGD inh 2µM, ALDH1A1 block inconclusive
Cc1cc(NC(=O)CCl)n(-c2nc3ccccc3s2)n1	HTT aggregate inconclusive, ALDH1A1 block 4µM (no result: HPGD inh)
O=C(NC1CSC/C1=N\O)c1ccccc1 (configuration not stated)	ALDH1A1 block 22µM
COc1ccccc1-c1cn[nH]c(=S)n1	HPGD inh 22.4µM, ALDH1A1 block 7.08µM
COc1cc2cc(C(c3nnnn3C3CCCC3)N3CCc4ccccc43)c(=O)[nH]c2cc1OC (configuration not stated)	none
CC(C)COP(=O)(c1ccc(N(C)C)cc1)C(O)c1ccncc1 (configuration not stated)	HPGD inh 28.2µM, ALDH1A1 block 12.6µM
COc1ccccc1NS(=O)(=O)c1cc(NC(=O)C2CCCC2)ccc1N1CCOCC1	Lamin A splicing inconclusive, HTT aggregate inconclusive, ALDH1A1 block 10µM (no result: HPGD inh)
O=S1(=O)CCC(=Nc2ccc(Cl)cc2)c2ccsc21	none (no result: HPGD inh)
CCCNC(=O)c1ccc(CNc2c(N3CCC(C(=O)OCC)CC3)c(=O)c2=O)cc1	HPGD inh 4.5µM, ALDH1A1 block inconclusive
COc1cc(CNCCc2ccccc2)ccc1OCc1ccc(Cl)nc1	none
